The values that follow come from PubChem BioAssay AID1920062 (Sanford-Burnham Center for Chemical Genomics, 2024).

The campaign covered roughly 370,000 compounds. About 400 (0.11%) were called active. The sample as a whole holds a higher share of actives than the screen did. A number with no mark means an inactive call.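 How the source made its calls: active means activation at 10 µM reaching about 35% in either raw or pattern-adjusted values (limit read from the data); inactive means the rest.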

This test deals with Atrial natriuretic peptide receptor 2 (Homo sapiens) (UniProt P20594). The experiment in a line: GC-B stimulated cGMP production enhancers – HEK293 GC-B cells, cGMP TR-FRET, EC30 CNP, primary screen (AID 1920062). The following applies: at 10 µM, stronger effect = higher value, 0% at EC30 CNP, 100% saturating CNP.
Atrial natriuretic peptide receptor 2 (Homo sapiens), sequence (P20594 whole entry, looked up): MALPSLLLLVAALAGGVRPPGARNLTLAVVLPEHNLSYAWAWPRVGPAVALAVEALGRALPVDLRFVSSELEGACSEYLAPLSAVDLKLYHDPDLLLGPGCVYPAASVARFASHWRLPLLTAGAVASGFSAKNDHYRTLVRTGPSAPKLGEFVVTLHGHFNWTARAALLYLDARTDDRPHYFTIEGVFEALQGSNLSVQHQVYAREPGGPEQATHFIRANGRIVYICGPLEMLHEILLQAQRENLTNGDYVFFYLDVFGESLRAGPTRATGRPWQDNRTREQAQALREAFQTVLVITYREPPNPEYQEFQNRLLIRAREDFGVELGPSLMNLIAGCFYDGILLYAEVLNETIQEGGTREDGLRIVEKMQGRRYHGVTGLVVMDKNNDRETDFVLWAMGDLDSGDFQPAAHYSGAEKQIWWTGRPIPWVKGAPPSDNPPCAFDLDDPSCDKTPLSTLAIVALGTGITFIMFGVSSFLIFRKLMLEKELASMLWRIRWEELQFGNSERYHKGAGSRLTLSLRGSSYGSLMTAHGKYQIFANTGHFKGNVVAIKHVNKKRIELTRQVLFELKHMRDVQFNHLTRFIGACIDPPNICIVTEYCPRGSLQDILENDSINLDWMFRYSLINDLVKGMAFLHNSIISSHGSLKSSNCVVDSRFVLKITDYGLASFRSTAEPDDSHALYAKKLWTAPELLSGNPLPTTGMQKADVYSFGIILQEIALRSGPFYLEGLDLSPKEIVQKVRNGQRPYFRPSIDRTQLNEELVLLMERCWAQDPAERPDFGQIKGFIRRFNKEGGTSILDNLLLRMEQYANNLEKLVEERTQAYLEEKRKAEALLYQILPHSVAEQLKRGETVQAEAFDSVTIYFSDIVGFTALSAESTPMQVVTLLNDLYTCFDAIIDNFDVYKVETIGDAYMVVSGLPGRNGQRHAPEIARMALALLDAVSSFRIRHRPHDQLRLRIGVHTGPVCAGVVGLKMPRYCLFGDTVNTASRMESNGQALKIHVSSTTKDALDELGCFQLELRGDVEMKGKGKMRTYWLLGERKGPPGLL
As to `COc1cccc(COC(=O)C2CCN(S(=O)(=O)c3cccs3)CC2)c1OC`, the activation was 1.88%.

Consider `N#Cc1ccccc1S(=O)(=O)N1CCN(Cc2c(O)ccc3ccccc23)CC1`, for which the activation is 2.67%.

As to `O=C1CSC(c2cccc(F)c2)N1c1ccc(O)cc1` (configuration not stated), the activation was 2.71%.

Consider `c1coc(CCNc2ncnc3ccc(-c4ccc5c(c4)OCO5)cc23)c1`, for which the activation is 50.1% (active).

In the case of `CCc1ccccc1S(=O)(=O)Cc1ccc(C(=O)NCCc2ccccc2)o1`, the activation is 2.27%.

As for `NC(=O)NC(=O)C(OC(=O)CCNS(=O)(=O)c1ccccc1)c1ccccc1` (configuration not stated), the activation was 0.79%.

For `O=C(/C=C/[C@H]1O[C@@H](n2cnc3c(NC(=O)c4ccccc4)ncnc32)[C@H](O)[C@@H]1O)NCc1ccccc1`, the activation is -3.16%.

`CC1=C(C(N)=O)C(c2ccc(F)cc2)n2nc(CCCO)nc2N1` (configuration not stated): the activation was 12.2%.

As to `CC1CCCCN1S(=O)(=O)CCNC(=O)c1ccccc1` (configuration not stated), the activation was -2.73%.

On to `COc1cccc2cc(C(C)N(CCCN3CCOCC3)C(=O)Nc3ccc(Cl)cc3)oc12` (configuration not stated), for which the activation was 2.29%.

As to `COCCn1c(CN2CCC(Cc3ccccc3)CC2)nc2c1c(=O)n(C)c(=O)n2C`, the activation was -2.04%.

As to `CCNC(=O)C1(C)CCN(C(=O)c2ccccc2)C1` (configuration not stated), the activation is 1.62%.

Take `O=C(OCC(=O)N1CCCCCC1)c1cnc(Cl)c(Cl)c1`: the activation is 4.57%.

As to `C=CCN(Cc1ccc2c(c1)OCO2)C(C#CC1CC1)C(C)(C)C` (configuration not stated), the activation is -14.9%.

On to `CCOCCCNC(=O)C(NC(=O)c1ccc(=O)[nH]c1)c1ccc(Cl)cc1` (configuration not stated), for which the activation is -0.69%.

As to `Fc1cccc(Cc2c(-c3cccc(Cl)c3)nc3ccc(Br)cn23)c1`, the activation was -1.56%.

In the case of `COC(=O)CCNC(=O)c1ccc2[nH]c(C)c(C)c2c1`, the activation is 2.4%.

As to `CS(=O)(=O)N(CC(=O)Nc1ccc(F)cc1)C1CCCCC1`, the activation is 0.74%.

With `O=C(NCc1cc(C(F)(F)F)cc(C(F)(F)F)c1)C1CC(c2cccc(F)c2)=NO1` (configuration not stated), the activation was 4.68%.

On to `COc1ccc(OC)c(-n2nnnc2SCC(=O)Nc2cc(C)ccc2OC)c1`, for which the activation is -3.61%.

Turning to `CCOc1ccc(-n2cnc3c(=O)[nH]c(N)nc32)cc1`, the activation is 20.7%.

Regarding `COCCCN1C(=O)c2ccc(C(=O)OCC(=O)NCc3ccccc3OC)cc2C1=O`, the activation was -7.6%.

As to `CC1CCCCC12NC(=O)N(CC(=O)Nc1ccc(S(=O)(=O)Nc3ncccn3)cc1)C2=O` (configuration not stated), the activation was 1.08%.

For `Cc1ccc(NC(=O)CSCC(=O)N2CCOCC2)cc1`, the activation was 2.72%.

Consider `C/C=C/c1ccc(OCCOc2ccc(C=O)cc2OC)c(OC)c1`, for which the activation was -3.69%.

`COc1ccnc2c1c(=O)n(Cc1cccc(F)c1)c(=O)n2C`: the activation is 9.01%.

With `Cc1ccc(C(=O)N2CCCC2)c(F)c1F`, the activation was 0.58%.

As to `CN(Cc1cccnc1)C(=O)c1cc(COc2ccc3ncccc3c2)on1`, the activation is 0.47%.

In the case of `CCCCNC(=O)c1nc(C2CCN(S(=O)(=O)c3ccc(F)c(F)c3)CC2)oc1-c1cccc(C(F)(F)F)c1`, the activation was 1.59%.

On to `CCN(Cc1ccccc1)C(=O)CCS(=O)(=O)c1ccc2c(c1)oc(=O)n2C`, for which the activation is 4.57%.

Turning to `COc1cc(CNc2ncn[nH]2)ccc1OCc1ccccc1C`, the activation is -2.6%.

On to `O=C1CC(=O)Nc2cc(S(=O)(=O)N3CCN(c4cccc(C(F)(F)F)c4)CC3)ccc2N1`, for which the activation is 1.05%.

As for `CCOC(=O)N1CCN(C(=O)CN(C2CCCCC2)S(C)(=O)=O)CC1`, the activation was 6.88%.

With `CCOc1c(Br)cc(/C=C2\C(=O)N(CCC#N)N=C2C)cc1OC`, the activation is 51.6% (active).

Take `Cc1ccc(SCC(=O)NNC(=O)c2ccc(S(C)(=O)=O)cc2)cc1`: the activation was 4.75%.

In the case of `C/C(COc1ccccc1)=N\NC(=O)c1nnn(-c2nonc2N)c1-c1ccc(C)cc1`, the activation is -1.04%.

As to `CCOc1ccccc1N1CCN(C(=S)Nc2ccc(S(N)(=O)=O)cc2)CC1`, the activation is 0.9%.

For `C=C1C2C[C@H](O)C(C)(C)[C@@]2(O)[C@H](O)C[C@]23C[C@@](C)(O)[C@H](CC[C@H]12)[C@H]3O` (some centres not stated), the activation was 5.08%.

With `CC(=O)Nc1cc(-c2cccc(CO)c2)cn2c(-c3cccc(C(F)(F)F)c3)cnc12`, the activation is 36.8% (active).

On to `CCc1nc2c(OCc3ccccc3)cccn2c1N(C)C(=O)c1ccco1`, for which the activation was 3.48%.

Take `COC(=O)c1ccc2nc(-c3ccc(OC)c(OC)c3)c(Cc3ccccc3)n2c1`: the activation is 20.9%.

For the compound `Cc1cnc(C)c(N2CCN(C(=O)C3CCC(=O)N(CCc4cccc(F)c4)C3)CC2)n1` (configuration not stated), the activation was 1.57%.

In the case of `Cn1c(CC2Sc3ccccc3NC2=O)nnc1SCC(=O)c1ccc(Cl)cc1` (configuration not stated), the activation is -0.22%.

Turning to `O=C(OCCN1C(=O)c2ccccc2C1=O)[C@@H]1CC(O)CN1S(=O)(=O)c1ccccc1[N+](=O)[O-]` (some centres not stated), the activation was -3.1%.

For `O=C(CCCCCCCC(=O)N1CCCCC1)N1CCCCC1`, the activation is 2.66%.

As to `CN(CC(=O)Nc1ccccc1Cl)C(=O)COc1cccc2c1OC(C)(C)C2`, the activation is -1.31%.

As to `COc1cccc(CC(=O)N2CCN(C(=O)C(=O)c3cccc(C(F)(F)F)c3)CC2)c1`, the activation is 0.51%.

As for `COc1ccc(S(=O)(=O)N2CCN(C)CC2)c(C)c1`, the activation is -1.64%.

Turning to `O=C(CCSc1ccccc1)N1CCN(c2ccccc2F)CC1`, the activation was -0.35%.

`O=C(NNC(=S)Nc1ccc(F)cc1)[C@H]1C[C@@H]1c1ccccc1`: the activation was 2.74%.

Take `CCOC(=O)C1CCN(C(=O)Cc2c(C(=O)O)[nH]c3ccccc23)CC1`: the activation was -0.71%.

With `CCCc1nc2ccccc2c(C(=O)OCc2nnc(-c3cc(OC)c(OC)c(OC)c3)o2)c1CC`, the activation is 27.3%.

Consider `O=C(NCc1ccncc1)C1CCCN(S(=O)(=O)c2ccc(Br)cc2)C1` (configuration not stated), for which the activation is -0.66%.

Take `CC(=O)Nc1cc(-c2ccccc2F)cn2c(-c3cccc(C(F)(F)F)c3)cnc12`: the activation was 3.33%.

`Cc1cc(Cl)ccc1OCc1nc(-c2ccncc2)no1`: the activation is -5.32%.

`O=c1c2ccccc2c(-c2ccc(Br)cc2)nn1Cc1ccccc1`: the activation is 0.94%.

With `Cc1cccc(NC(=S)N2CCCC(c3nc4ccccc4[nH]3)C2)c1` (configuration not stated), the activation is 0.09%.

In the case of `OC(CCl)CCl`, the activation was -3.1%.

For `Nc1ncnc(Nc2cccc(Cl)c2Cl)n1`, the activation was 1.89%.

As for `COc1ccc(CSc2nc(N3CCOCC3)c3c(c2C#N)CC(C)(C)OC3)cc1`, the activation was 48.4% (active).

With `COC(=O)c1ccc2ccccc2c1OC1OC(CO)C(O)C(O)C1NC(C)=O` (configuration not stated), the activation was 1.14%.

On to `COc1ccc(C(=O)OC(C)C(=O)NC2CCCC2)cc1S(=O)(=O)N1CCOCC1` (configuration not stated), for which the activation was -5.5%.

For the compound `COc1ccccc1CCCNC(=O)C1CCC(=O)N(CCN2CCOCC2)C1` (configuration not stated), the activation was 0.93%.

Consider `CC(=O)c1cccc(-n2nnnc2SCC(=O)NNC(=O)C2CCCCC2)c1`, for which the activation is 1.65%.

In the case of `Cc1c2cnn(CC(=O)NCc3ccccn3)c(=O)c2c(C)n1Cc1ccc(Cl)cc1`, the activation was 0.59%.

Take `CC(=O)Nc1ccc(NC(=O)CSc2nnnn2-c2ccccc2F)cc1`: the activation is -2.78%.

Take `CC[C@]1(C(=O)OC)[C@H]2C(=O)N(C)C(=O)[C@H]2[C@H]2CN(C)C(=NCc3ccccc3)N21`: the activation was -1.82%.

For the compound `CCn1c(SCC(=O)NNC(=O)c2ccc(OC)cc2)nnc1C(C)C`, the activation was 1.41%.

With `Cc1cc(C)n(-c2nc(O)cc(=O)[nH]2)n1`, the activation is 6.13%.

As for `CS(=O)(=O)N(CC(=O)N1CCN(c2cccc(Cl)c2)CC1)c1ccccc1`, the activation was -0.13%.

With `Cc1ccc(/C=C(\C#N)C(=O)Nc2cccc3ncccc23)o1`, the activation was -4.94%.

Regarding `C=CCn1nc(C(=O)OCC)cc1-c1sc(NC(=O)c2ccccc2)nc1C`, the activation is 3.57%.
